Out of some 220,000 compounds screened, about 830 (0.38%) were called active. The list is a sample of the results. Measured potencies and affinities stand elsewhere. A number with no mark means an inactive call.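 Rule for the calls: active = compound inhibiting the enzyme by more than half at any dose during confirmatory dose-response retesting; inconclusive = strong single-dose inhibitors picked by rank but not retested; inactive = the rest.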
Target: Leucine aminopeptidase (Plasmodium falciparum (isolate 3D7)) (UniProt Q8IL11)
Sequence (Q8IL11 whole entry, looked up): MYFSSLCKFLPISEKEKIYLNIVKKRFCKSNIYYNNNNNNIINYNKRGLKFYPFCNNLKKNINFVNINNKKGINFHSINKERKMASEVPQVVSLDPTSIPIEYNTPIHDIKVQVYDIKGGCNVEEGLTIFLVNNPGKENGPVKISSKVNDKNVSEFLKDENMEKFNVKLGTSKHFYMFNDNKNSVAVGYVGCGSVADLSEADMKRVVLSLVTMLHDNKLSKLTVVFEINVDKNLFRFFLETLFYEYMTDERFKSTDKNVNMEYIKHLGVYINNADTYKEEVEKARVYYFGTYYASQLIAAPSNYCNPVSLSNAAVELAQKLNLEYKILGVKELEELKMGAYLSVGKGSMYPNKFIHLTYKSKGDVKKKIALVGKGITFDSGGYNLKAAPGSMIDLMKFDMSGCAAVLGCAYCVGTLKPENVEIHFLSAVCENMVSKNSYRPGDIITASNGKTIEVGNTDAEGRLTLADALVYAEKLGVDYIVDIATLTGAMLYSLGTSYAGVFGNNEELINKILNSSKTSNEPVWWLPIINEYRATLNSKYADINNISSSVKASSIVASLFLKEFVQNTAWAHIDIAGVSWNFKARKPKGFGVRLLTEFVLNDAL
Assay: P. falciparum M17LAP inhibitors, primary screen, biochemical, fluorogenic H-Leu-NHMec substrate, 1536-well (AID 1619);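 note: plate controls were full reaction with DMSO carrier for no effect and no enzyme background for full effect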
Settings: recombinant M17LAP, H-Leu-NHMec fluorogenic kinetic assay; at 30 µM; hits give high values

Compound | inhibition
O=C(c1cccc(C(F)(F)F)c1)N1CCc2c([nH]c3ccccc23)C1C(F)(F)F (stereo unspecified) | -3.58%
Cc1cc(C)n(C2CC(=O)N(c3cccc(Cl)c3)C2=O)n1 (stereo unspecified) | 10.2%
CCOc1cc(/C=N/n2cnnc2)ccc1OS(=O)(=O)c1ccc(C)cc1 | -1.56%
O=C(NCCCN1CCCC1=O)c1cc(NS(=O)(=O)c2ccc(F)cc2)cc(NS(=O)(=O)c2ccc(F)cc2)c1 | 22.7%
O=C(CSc1ncnc2nc[nH]c12)Nc1ccc(Br)cc1Cl | 9.25%
O=C(CSc1ncnc2nc[nH]c12)Nc1ccccc1C(F)(F)F | 12%
Cc1cccc(NC(=O)CSc2ncnc3nc[nH]c23)c1 | 56.5%
Cc1cccc(NC(=O)CSc2ncnc3nc[nH]c23)c1C | 43.9%
O=C(O)COc1cccc(NC(=O)C2CCCO2)c1 (stereo unspecified) | 5.81%
C=CCn1c(O)c(N=Nc2nc3ccccc3c(=O)n2-c2ccccc2)c2ccccc21 | -2.79%
O=C(CCCO)N/N=C/c1ccccc1[N+](=O)[O-] | 8.09%
O=C(CSc1nc(O)c(-c2ccccc2)c(=O)[nH]1)N1CCOCC1 | 12.3%
CCOc1ccc(N2C(=O)C3Sc4[nH]c(=O)sc4C(c4ccc(OC)c(OC)c4)C3C2=O)cc1 (stereo unspecified) | -5.76%
Cc1cc(NC(=O)C2CC=CCC2C(=O)O)no1 (stereo unspecified) | 41.7%
O=C(O)C1CC=C(Cl)CC1C(=O)NCc1ccccc1 (stereo unspecified) | 36.4%
Cc1ccc(N2CCN(C(=O)c3ccccc3NC(=O)C3CC=CCC3C(=O)O)CC2)cc1 (stereo unspecified) | 49.9%
Cc1ccc(C)c(NC(=O)C2CC3c4ccccc4C2c2ccccc23)c1 (stereo unspecified) | -1.72%
O=C(O)C1CC=CCC1C(=O)Nc1ccccc1C(=O)N1CCN(c2ccc(F)cc2)CC1 (stereo unspecified) | 23.1%
Cc1ccccc1NC(=O)C1CC(Cl)=CCC1C(=O)O (stereo unspecified) | 43.5%
O=C(NCCN1CCN(c2cccc(Cl)c2)CC1)C1CCCN(S(=O)(=O)c2cnc[nH]2)C1 (stereo unspecified) | -4.03%
NC(=O)CN1CCN(c2ccccc2F)CC1 | 4.96%
C/C(=N/NC(=O)c1cn(-c2cccc(C)n2)cn1)c1ccc(C)cc1 | -2.51%
CCOC(=O)c1ccc(-n2c(CN(CC)CC)nc3ccc([N+](=O)[O-])cc3c2=O)cc1 | 2.23%
Brc1cc2[nH]cnc2c2ccccc12 | 4.81%

Compound | inhibition
Cn1c(N)c(C(=O)COc2ccc(C#N)cc2)c(=O)n(C)c1=O | 7.75%
O=c1c(N2CCOCC2)coc2ccccc12 | 9.22%
CCCCc1sc(-c2c(C#N)c(N)nc3c2CCCCC3)cc1[N+](=O)[O-] | 1.41%
O=C(CN1C(=O)C2C3C=CC(C4CC34)C2C1=O)NCc1ccco1 (stereo unspecified) | 1.4%
O=C(CN1C(=O)C2C3C=CC(C4CC34)C2C1=O)Nc1cccc2ncccc12 (stereo unspecified) | 6.24%
CCOc1ccc(-n2c(Cc3cc(=O)[nH]c(=O)[nH]3)nnc2SCc2cccnc2)cc1 | 6.43%
COc1ccc(N2CC(O)(c3ccc(C)cc3)[N+]3=C2CCCC3)cc1 (stereo unspecified) | 1.14%
CC(C)OC(=O)c1cc(C(=O)c2cc(Cl)ccc2O)coc1=N | -2.46%
CC(C)OC(=O)c1cc(C(=O)c2cc(Br)ccc2O)coc1=N | 0.53%
COCCOC(=O)c1cc(C(=O)c2cc(Cl)ccc2O)coc1=N | 12.5%
COC(=O)c1cc(C(=O)c2cc(Cl)ccc2O)coc1=N | 10.7%
Cn1c(CC(=O)c2ccc(Br)cc2)[n+](C)c2ccccc21 | 2.42%
Nc1nc(CSc2ncn[nH]2)nc(Nc2ccc(F)cc2)n1 | -4.26%
O=S(=O)(c1ccc2c(c1)OCCO2)N1CCC(n2nnc3cc(F)ccc32)CC1 | 4.13%
CC1(C)CC(=O)c2sc(NS(=O)(=O)c3ccc(F)cc3)nc2C1 | 48.1%
CC1(C)CC(=O)c2sc(NS(=O)(=O)c3ccc(Br)cc3)nc2C1 | 18.8%
c1ccc(-c2nc3nc4ccccc4nc3n2Cc2ccco2)cc1 | 1.08%
COc1ccc(-c2noc(CCCC(=O)N3CCOCC3)n2)cc1 | -3.55%
COc1cc(/C=N/N=C2/NC(=O)C(CC(=O)O)S2)ccc1OCc1ccc(Cl)cc1 (stereo unspecified) | 23.2%
CCOc1cc(/C=N/N=C2/NC(=O)C(CC(=O)O)S2)ccc1OCc1ccc(Cl)cc1 (stereo unspecified) | 5.31%
CCOc1ccc2[nH]c(=O)c(CN(CCO)C(=O)CC)cc2c1 | -5.26%
COC(=O)c1oc2ccc(Br)cc2c1NC(=O)c1ccccc1 | 14.5%
Nc1c(C(=O)c2ccccc2)oc2ccc(Br)cc12 | -7.77%
C=CCNCCOc1c(C)cc(C)cc1Cl | 20.1%

Compound | inhibition
CC1(C(=O)OCC(=O)Nc2ccccc2)CC1(Cl)Cl (stereo unspecified) | 1.25%
CCN(C(=O)Cn1cnc2cc([N+](=O)[O-])ccc2c1=O)C1CCS(=O)(=O)C1 (stereo unspecified) | 12.2%
Oc1ccc(-c2cccc(-c3ccc(O)cc3)n2)cc1 | 1.28%
Cc1ccc(-c2nc(N=Nc3ccc(O)cc3)n[nH]2)cc1 | 12.9%
CCOc1ccc(/C=C2\SC(=S)N(CCC(=O)O)C2=O)cc1 | 6.65%
O=C(O)c1ccc(N2C(=O)CC(N3C(=O)/C(=C/c4ccc(Cl)cc4)SC3=S)C2=O)cc1 (stereo unspecified) | 6.02%
Cc1ccc(NC(=O)/C=C/c2ccco2)nc1 | 11.5%
O=C(Nc1ccccc1N1CCCC1)c1ccc([N+](=O)[O-])cc1Cl | 9.68%
CCCCN1C(=O)/C(=C/C=C2\SCCN2C)SC1=S | -4.21%
CCN1C(=O)/C(=C/C=C2/SCCN2C)SC1=S | -8.41%
Cc1ccc(S(=O)(=O)N(CC(=O)Nc2ccccc2C(=O)O)c2ccccc2C)cc1 | 2.3%
Cc1ccc(S(=O)(=O)N(CC(=O)Nc2ccccc2C(=O)O)c2ccccc2)cc1 | 4.48%
COc1ccc2sc(C)[n+](C)c2c1 | -2.85%
COc1ccc(N2C(=O)c3ccccc3C2=O)cc1 | -7.95%
COc1ccc(C(O)(C(=O)NNc2ccc(C)cc2)c2cccs2)cc1 (stereo unspecified) | 15.2%
O=[N+]([O-])c1ccc(-c2cc(-c3ccncc3)nc3ccc4ccccc4c23)cc1 | -5.09%
CC1=C(O)C(=O)OC1c1c(Cl)cccc1Cl (stereo unspecified) | -5.75%
CCCCSc1nc(C)[nH]c1[N+](=O)[O-] | -54.3%
Cc1ccc(Nc2ncnc3nc[nH]c23)cc1Cl | 6.48%
COc1ccccc1Nc1ncnc2nc[nH]c12 | 38.3%
Cc1ccc(-c2nnc(SCC(=O)N/N=C/c3c(C)nn(-c4ccccc4)c3C)n2-c2ccccc2)cc1 | -0.81%
CC(Sc1ccccc1)C(=O)Nc1ccc(S(=O)(=O)N2CCOCC2)cc1 (stereo unspecified) | 11.8%
CC(Sc1ccc(Cl)cc1)C(=O)Nc1ccc(S(=O)(=O)N2CCOCC2)cc1 (stereo unspecified) | 1.19%
CCc1ccccc1NC(=O)C1C(c2ccccc2)C1(Cl)Cl (stereo unspecified) | -8.78%

Compound | inhibition
O=C(Nc1ccccc1NC(=O)c1c(F)c(F)c(F)c(F)c1F)c1c(F)c(F)c(F)c(F)c1F | 8.25%
CC(C)N(Cc1nc(-c2ccc3c(c2)OCO3)no1)Cc1nccn1C | -7%
CC(C)c1[nH]nc2c1C1(CCN(Cc3ccccc3)CC1)C(C#N)=C(N)O2 | 30.2%
Cc1[nH]nc2c1C1(CCN(Cc3ccccc3)CC1)C(C#N)=C(N)O2 | 42.9%
Cc1sc(NC(=O)c2cccc([N+](=O)[O-])c2)c(C(N)=O)c1-c1ccc(C(C)(C)C)cc1 | 6.91%
Cc1csc(NC(=O)[C@@H]2CCCN2C(=O)c2cccs2)n1 | -1.96%
CC1=C(C(=O)OCc2ccccc2)C(c2ccc(Cl)cc2)NC(=O)N1CCCCCC(=O)O (stereo unspecified) | 47.3%
CC1=C(C(=O)OCc2ccccc2)C(c2ccc(Cl)cc2Cl)NC(=O)N1CCCC(=O)O (stereo unspecified) | 0.51%
N#Cc1ccc(C(=O)CSc2n[nH]c(=O)n2Cc2ccco2)cc1 | -0.26%
COc1ccc(Cc2nnc(NS(C)(=O)=O)s2)cc1 | 11.1%
COc1ccc(Cc2nnc(NS(=O)(=O)c3ccccc3)s2)cc1 | 52.4%
COc1ccc(NC(=O)c2cccs2)cc1 | -8.71%
O=C(O)COc1ccc(NC(=O)c2cccs2)cc1 | 16.1%
O=C(Nc1cccc(Oc2ccc(C(=O)O)c(C(=O)O)c2)c1)c1ccc(-c2ccccc2)cc1 | 38.5%
Cc1cccc(Oc2ccc(NC(=O)c3ccccc3C(=O)O)cc2)c1 | 2.06%
CC(=O)Nc1ccccc1N(CC(O)Cn1c2ccccc2c2ccccc21)S(=O)(=O)c1ccc(C)cc1 (stereo unspecified) | 11.1%
CC(=O)CSc1nnc(Cc2ccc3c(c2)OCO3)o1 | -2.53%
Cc1ccc(NC(=O)CN2C(=O)N/C(=C/c3ccc(C)s3)C2=O)cc1 | -4%
Cc1ccc(NC(=O)CN2C(=O)N/C(=C/c3ccc(C)o3)C2=O)cc1 | 71.1%
CCn1cc(C(=O)OCC(=O)N2C(C)CCCC2C)c(=O)c2ccc(C)nc21 (stereo unspecified) | 0.44%
CCCCSc1nc(O)c(C2OC(=O)c3c2ccc(OC)c3OC)c(=O)n1-c1ccccc1 (stereo unspecified) | 32%
CCCCSc1nc(O)c(C2OC(=O)c3c2ccc(OC)c3OC)c(=O)n1C (stereo unspecified) | 44.3%
CCSc1nc(O)c(C2OC(=O)c3c2ccc(OC)c3OC)c(=O)n1CC (stereo unspecified) | 41.4%
CCCSc1nc(O)c(C2OC(=O)c3c2ccc(OC)c3OC)c(=O)n1-c1ccccc1 (stereo unspecified) | 31.4%

From PubChem BioAssay AID1619 (SRMLSC, 2009)
